PI5P4K alpha inh – qHTS for Inhibitors of phosphatidylinositol 5-phosphate 4-kinase (PI5P4K) | PI5P4Kalpha enzyme, ADP-Glo luminescence, 60 min; stronger effect = lower value | max response, % | actives 1.2% (n = 330,000); active = max response of -50% or lower; inconclusive = between -30% and -50%; inactive = -30% or higher; also: value at the top dose of about 77 µM
Target sequence (P48426 whole entry, looked up): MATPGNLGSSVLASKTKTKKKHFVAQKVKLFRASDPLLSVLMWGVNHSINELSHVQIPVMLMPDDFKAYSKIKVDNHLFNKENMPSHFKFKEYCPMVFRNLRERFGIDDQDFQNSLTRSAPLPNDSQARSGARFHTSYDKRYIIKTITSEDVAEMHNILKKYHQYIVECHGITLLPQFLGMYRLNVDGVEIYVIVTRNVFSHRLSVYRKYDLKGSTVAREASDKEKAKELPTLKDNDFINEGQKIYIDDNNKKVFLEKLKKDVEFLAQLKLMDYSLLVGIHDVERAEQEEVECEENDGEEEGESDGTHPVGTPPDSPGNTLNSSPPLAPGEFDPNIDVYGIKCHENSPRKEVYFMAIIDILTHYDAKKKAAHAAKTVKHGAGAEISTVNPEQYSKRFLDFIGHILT
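Compounds were pin-transferred onto PI5P4Kalpha and substrate in HEPES pH 7.4 buffer with EGTA, CHAPS and 5% DMSO. ATP (5 microM final) started the reaction, which ran 60 minutes at room temperature before ADP-Glo detection.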
POLI inh – qHTS for Inhibitors of Polymerase Iota. Potency, µM (titrated, usually from 115 µM), hits mostly inhibitors. Pol iota fluorescent replication assay, 10 min. actives 1% (n = 390,000). DNA polymerase iota (Homo sapiens), Q9UNA4
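Fluorescent replication assay read twice, at 0 min and 10 min after adding 50 nM (final) substrate. Enzyme (10 nM) and compounds were first incubated 15 min at room temperature; enzyme-free buffer wells were negative controls.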
POLK inh – qHTS for Inhibitors of Polymerase Kappa; DNA polymerase kappa (Homo sapiens), Q9UBT6; purified Pol kappa, fluorescent DNA synthesis assay, 10 min; Potency, µM (doses to about 107 µM), most hits filed as inhibitors; actives 0.53% (n = 400,000)
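10 nM Pol kappa preincubated 15 min at room temperature with compounds, then reaction started with substrate at 50 nM final. Fluorescence read kinetically at 0 and 10 min; buffer-only wells served as negative control.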
Pol eta inh – qHTS for Inhibitors of Polymerase Eta. DNA polymerase eta (Homo sapiens), Q9Y253. recombinant Pol eta, fluorescent DNA replication assay. actives 1.2% (n = 390,000). Potency, µM (titrated, usually from 114 µM), most hits filed as inhibitors
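Pol eta (10 nM) was preincubated with compounds for 15 min at room temperature, after which fluorescent replication substrate (50 nM final) was added to start the reaction. Fluorescence was read kinetically at 0 and 10 min.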
Pol beta inh – qHTS Assay for Inhibitors of DNA Polymerase Beta; actives 1.3% (n = 340,000); Pol beta primer extension/strand displacement, fluorescence kinetic; Potency, µM (highest dose often 114 µM), most hits filed as inhibitors
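Kinetic readout of DNA synthesis with strand displacement by Pol beta. Compound and 10 nM enzyme sit 15 min at room temperature; 50 nM substrate starts the reaction, read immediately and at 10 min.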
PI4K2A block – qHTS for small molecular inhibitors of PI4K2A; Phosphatidylinositol 4-kinase type 2-alpha (Homo sapiens), Q9BTU6; actives 0.13% (n = 420,000); purified PI4K2A, ADP-Glo luminescence, 1 h; stronger effect = lower value; activity change, negative = inhibition, % at 76.9 µM; in the data active = activity change below about -50%; inconclusive = mostly about -30% to -49%
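PI4K2A activity was measured by ADP-Glo luminescence: enzyme (4 ug/mL stock) and phosphatidylinositol (1.2 mM stock) in Tris pH 7.5/MgCl2/EGTA/Triton X-100 buffer were reacted with ATP (300 microM stock) for one hour at ambient temperature.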
Numbers stand for hits; 0 = inactive; ? = inconclusive; - = no result given; [ ] = remark or other dose. Compounds with a hit are over-represented: about 2.8% of the library has one in this group of screens. Unless noted, calls follow the shape of the dose curve; as a rule, active = well fitted inhibition curve with a large enough effect; inconclusive = small, poorly fitted or top-dose-only effect, or another doubt; inactive = no such curve, though single readings can be large or run the other way.

SMILES | PI5P4K alpha inh | POLI inh | POLK inh | Pol eta inh | Pol beta inh | PI4K2A block
CCCCCCNC(=O)C1CSCCS(=O)(=O)N1Cc1ccc(OC)cc1 (stereo not drawn) | - | - | - | - | - | 0
O=c1cc(-c2ccccc2)oc2c(O)c(O)ccc12 | - | - | 8.91µM | - | - | -
O=c1ccc2cc3c([nH]c4ccc(Br)cc43)oc-2c1O | - | - | - | - | 10µM | -
Cc1ccn2c(=O)nc(SCC(=O)NCc3ccccc3)nc2c1 | ? | 45µM | 0 | 22µM | - | 0
COc1ccc2cc(C(=O)NCc3ccco3)c(=Nc3ccc(C(=O)O)cc3)oc2c1 | - | 0 | 0 | 89µM | 0 | 0
COC(=O)c1cc2c(s1)-c1ccccc1OC2 | 0 | 0 | 0 | 0 | 0 | 0
Cc1nc2sc(C(=O)O)c(N)c2c2c1COC(C)(C)C2 | 0 | 0 | 0 | 0 | 0 | 0
CCc1ccc(NC(=O)C2CCN(c3cc(C)nc4c(-c5ccc(Cl)cc5)c(C)nn34)CC2)cc1 | - | 0 | 0 | 0 | 0 | 0
CCC1=NN2C(=N)/C(=C\c3cccn3-c3ccc(C)c(C)c3)C(=O)N=C2S1 | 0 | 0 | 0 | ? | ? | 0
CCOC(=O)C1=C(CS(=O)(=O)c2ccc(F)cc2)NC(=O)NC1c1ccc(O)c(O)c1 (stereo not drawn) | 0 | 25µM | 45µM | ? | ? | 0
COc1cc(-c2c(C#N)c(N)nc3[nH]c(=S)[nH]c(=O)c23)ccc1O | -67.3 | ? | 0 | 0 | 0 | 0
COc1ccc(CC(=O)Nc2nc3ccccc3[nH]2)cc1 | 0 | 0 | 0 | 0 | 0 | 0
Cc1ccc(NC(=O)CSc2nc(-c3cccs3)nc3cc(=O)[nH]n23)cc1C | - | 89.1µM | 0 | 0 | 50.1µM | 0
O=C(CSc1nnc(SCc2cccc3ccccc23)s1)N/N=C/c1c[nH]c2ccccc12 | 0 | 0 | 0 | 0 | 0 | 0
O=C(CC1S/C(=N/N=C/c2ccco2)NC1=O)Nc1ccccc1 (stereo not drawn) | 0 | 0 | 0 | 0 | 0 | 0
Cn1c(=O)n(-c2ccc3c(c2)OCO3)c2nc(-c3ccccc3)nc(C(N)=O)c21 | - | 0 | 0 | ? | 6.3µM | 0
CCOc1cc(/C=C2\C(=O)N(c3cccc(C(=O)O)c3)N=C2C(F)(F)F)ccc1OCC(=O)Nc1ccccc1OC | - | - | - | - | 20µM | -
CCOc1ccc2c(c1)c(=O)c(C(=O)c1ccc(CC)cc1)cn2CC(=O)Nc1ccccc1OC | - | 0 | 0 | 0 | 0 | 0
Cc1c(C(=O)N2CCN(C)CC2)oc2ccc(Br)cc12 | 0 | 0 | 0 | 0 | 0 | 0
COc1ccc(-c2cc3nc4ccccc4n3c(N)c2C#N)cc1 | 0 | 0 | 0 | 0 | 3.98µM | 0
N#Cc1cnn(-c2ccc(F)cc2)c1N | -52 | 0 | 0 | 0 | 0 | 0
COc1ccc(CNC(=O)CC(c2ccc(OC)cc2)N2Cc3ccccc3C2=O)cc1 (stereo not drawn) | - | 0 | 0 | 0 | 0 | 0
CCOc1ccc(Cn2nnc3c(=O)[nH]c(C4CCN(C(=O)c5ccccc5)CC4)nc32)cc1 | - | 0 | 0 | 0 | 0 | 0
COC(=O)c1c(NC(=O)COc2cc(C)c(Cl)c(C)c2)sc2c1CCCC2 | - | ? | 0 | 0 | 0 | 0
Cc1ccc(Cl)cc1N1CCN(C(=O)c2cc3ccc4cccnc4c3[nH]2)CC1 | - | 0 | 0 | 0 | 0 | -76
SMILES | PI5P4K alpha inh | POLI inh | POLK inh | Pol eta inh | Pol beta inh | PI4K2A block
Cc1cccc(NC(=O)C2CCN(c3nc4ccccc4[nH]3)CC2)c1C | - | 0 | 0 | 0 | 0 | 0
O=C(COC(=O)c1ccc(CO)cc1)Nc1ccc2ccccc2c1 | 0 | ? | 0 | 0 | - | 0
CCCCNc1ccc(/C=C2\C=Cc3ccccc32)cc1 | - | 0 | 0 | - | - | -
N#C/C(=C\c1ccc(-c2ccc(C(=O)O)cc2)o1)C(=O)NCC1CCCO1 (stereo not drawn) | 0 | ? | ? | 12.6µM | 15.8µM | 0
CC(=O)CS(=O)(=O)c1ccc(Oc2ccc(S(=O)(=O)CC(C)=O)cc2)cc1 | 0 | ? | ? | ? | 32µM | 0
C(=C\c1ccccc1)/C=N/Nc1ccc2nncn2n1 | 0 | 0 | 0 | 0 | 0 | 0
Cc1ccc(Nc2nnc(C)c(=O)[nH]2)cc1 | 0 | 0 | 0 | 0 | 0 | 0
COc1ccc(OC)c(NC(=O)CSc2nc3[nH]c(=O)[nH]c(=O)c3s2)c1 | ? | ? | 0 | 50µM | - | 0
O=C(O)CN1C(=O)/C(=C\c2cc(Br)ccc2OCc2ccc(Cl)cc2Cl)SC1=S | 0 | ? | 0 | ? | 22µM | 0
NS(=O)(=O)c1ccc(Sc2nc3ccccc3s2)c([N+](=O)[O-])c1 | 0 | 0 | 0 | 0 | 0 | 0
C=CC[N+]1([C@H]2C[C@H]3[C@@H]4CC[C@H]5C[C@H](OC(C)=O)[C@@H](N6CCCCC6)C[C@]5(C)[C@H]4CC[C@]3(C)[C@H]2OC(=O)CC)CCCCC1 | - | - | - | - | - | 0
CC1=NN(c2cccc(Cl)c2)C(=O)C1 | 0 | 3.55µM | 0 | 0 | 0 | -59.8
Cc1ccc(-n2c(-c3ccccc3)n[nH]c2=S)cc1 | 0 | ? | 0 | 0 | 0 | 0
Cc1cc(C)n2nc(C(=O)N/N=C/c3ccccc3Cl)nc2n1 | 0 | 0 | 0 | 0 | 0 | 0
O=C(Cn1sc2ccccc2c1=O)Nc1ccc(Cl)cc1 | -81.8 | - | - | 0 | - | 0
Fc1ccc(Nc2nc(-c3ccncc3)cs2)cc1 | 0 | 0 | 0 | 0 | 10µM | 0
O=C(/C=C/c1ccccc1Cl)c1ccc(O)cc1 | -54 | ? | 0 | 0 | 0 | 0
Cc1ccc(/C=C2\S/C(=N/S(=O)(=O)c3cccs3)NC2=O)cc1 | -59 | 40µM | 0 | 25µM | 0 | 0
Cc1ccc(/C=C2\SC(=S)N(C3CCS(=O)(=O)C3)C2=O)cc1 (stereo not drawn) | 0 | 0 | 0 | 0 | 0 | 0
Cc1ccccc1NC(=O)CSc1nc(-c2cccs2)nc2cc(=O)[nH]n12 | - | 89.1µM | ? | 0 | ? | 0
O=C(OC12CCCN(C1)/C(=C/c1ccncc1)C2)C1CCCCC1 (stereo not drawn) | - | - | - | - | - | 0
Cc1c(C)n(Cc2ccc(-c3ccccc3C(=O)O)cc2)c2ccc(C(=O)N[C@@H](C)c3ccc([N+](=O)[O-])cc3)cc12 | - | - | - | - | - | 0
O=C(Nc1cccc(Br)c1)N1CCC(CN2CCCCCC2)CC1 | - | 0 | 0 | 0 | 0 | 0
C/C(=N/NS(=O)(=O)c1ccccc1)c1c[nH]c2ccccc12 | 0 | 89.1µM | 0 | 0 | 0 | 0
CC(C)Oc1ccc(C(=O)Nc2nc3ccccc3[nH]2)cc1 | 0 | 0 | 0 | 0 | 0 | -56
COc1ccc(Cl)cc1C(=O)Nc1nc2ccccc2[nH]1 | 0 | 79µM | 0 | 0 | 45µM | 0
COc1cc(-c2noc(-c3ccc(NC4CCCC4)c([N+](=O)[O-])c3)n2)cc(OC)c1OC | - | 0 | 0 | 0 | 0 | 0
CCCCn1cc(S(=O)(=O)c2ccc(Cl)cc2)c(=O)c2cc(F)c(N3CCCCC3)cc21 | - | 0 | 0 | 0 | 0 | 0

High-throughput results (PubChem BioAssay)
